IMPase cell inh: qHTS Assay for Identifying the Cell-Membrane Permeable IMPase Inhibitors; Inositol monophosphatase 1 (Rattus norvegicus), P97697; CHO-M1 cells, IP1 accumulation, HTRF TR-FRET ratio; inhibition (IP1 accumulation), % at 46.1 µM; 120,000 tested, under 10 active; AID 901, 2007; active means well fitted curve in the direction sought with a large enough effect in the signal ratio, not every such curve was filed as active; inconclusive means small, poorly fitted or top-dose-only effect, or a change in a side signal; inactive means no such curve, though single readings can be large or run the other way; the % refers to the signal ratio;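 further: cells stimulated with carbachol in lithium chloride buffer; plate controls were DMSO basal wells for no effect and reference inhibitor wells for full effect; higher means more IMPase inhibition seen as more IP1 and lower FRET ratio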
Target sequence (P97697 whole entry, looked up): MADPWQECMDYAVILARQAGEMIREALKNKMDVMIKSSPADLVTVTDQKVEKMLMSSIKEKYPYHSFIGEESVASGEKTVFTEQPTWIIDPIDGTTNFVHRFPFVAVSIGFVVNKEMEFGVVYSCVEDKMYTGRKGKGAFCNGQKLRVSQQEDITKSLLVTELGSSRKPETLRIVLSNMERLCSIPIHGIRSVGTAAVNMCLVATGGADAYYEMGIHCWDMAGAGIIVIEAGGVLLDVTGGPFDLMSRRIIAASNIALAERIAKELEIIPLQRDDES
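CHO-M1, 2000 cells/well, cultured 16–30 h; cpd up to 46 uM; carbachol (50 uM solution, stimulation buffer w/ 50 mM LiCl, pH 7.4), 30 min 37C; IP-One TR-FRET, 10 min RT; Ex 320/Em 665, 620; Hill-fit AC50.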
PNC inhibitor: High Content Assay for Compounds that inhibit the Assembly of the Perinucleolar Compartment; PC3M PTB-GFP, PNC prevalence imaging, 16 h; active compounds read low; activity change (PNC), negative = inhibition, % at 10 µM; hit rate 3.1% among 140,000; AID 2417, 2010;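 active means readout at or below -70, meaning at least 70% loss of cells showing the perinucleolar compartment, a nuclear body marking cancer cells; inconclusive means readout between -30 and a set limit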;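 further: plate controls were DMSO wells for no effect and camptothecin positive control wells for full effect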
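PC3M cells stably expressing PTB-GFP, 750–1000 cells/well, treated 16 h at 37 °C with compound (23 nl of library stock), in duplicate. After paraformaldehyde fixation and Hoechst stain, imaged at 20x; PNC prevalence scored by image analysis.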
HttQ103 aggreg: qHTS Multiplex Assay to Identify Dual Action Probes in a Cell Model of Huntington: Aggregate Formation (GFP). PC12 HttQ103-GFP aggregates, Acumen cytometry, 40 h. AID 1688, 2009. hit rate 1.1% among 220,000. Potency, µM (series often up to 46.1 µM), for the others: top-dose activity change, negative = inhibition, most hits filed as inhibitors; further: potency means the concentration at half of the fitted maximal effect; on the % scale 0 is the no-effect control and ±100 the full control effect; nearly all actives have a fitted effect of over 60% in size
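Aggregate formation scored by laser-scanning cytometer (488 excitation, 500–530 emission) in lysed PC12 cells expressing Q103-GFP after 100 nM tebufenozide induction; library tested in dose series, with ATPLite reagent added in the multiplex.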
HTT cytoprotect: qHTS Multiplex Assay to Identify Dual Action Probes in a Cell Model of Huntington: Cytoprotection (ATP) | PC12 HTT-Q103 induced, cytoprotection, ATP luminescence, 40 h | hit rate 0.14% among 230,000 | Potency, µM (doses to about 56.4 µM), for the others: cytoprotection (ATP increase), hits mostly activators; further: potency means the concentration at half of the fitted maximal effect; % of control where 0% means no effect; nearly all actives have a fitted effect of over 45% in size
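Quantitative HTS on tebufenozide-induced (100 nM) PC12 cells expressing HTTQ103 exon 1–GFP; compounds tested as a concentration series; survival measured via cellular ATP.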
ALOX12 inhib: qHTS Assay for Inhibitors of 12-hLO (12-human lipoxygenase); Polyunsaturated fatty acid lipoxygenase ALOX12 (Homo sapiens), P18054; purified 12-hLO, xylenol orange hydroperoxide absorbance; Potency, µM (titrated, usually from 57.1 µM), without a hit: top-dose activity change, negative = inhibition, most hits filed as inhibitors; hit rate 0.12% among 150,000; AID 1452, 2008; further: potency means the concentration at half of the fitted maximal effect; on the % scale 0 is the no-effect control and ±100 the full control effect; nearly all actives have a fitted effect of over 55% in size
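150 nM 12hLO, 25 mM Hepes pH 7.0 + 0.01% Triton X-100; cpd preinc 15 min RT; 40 uM arachidonic acid, 30 min RT; Fe-XO 30 min; A573/A405 ratio as read-out.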
NPSR antagonist: qHTS Assay for Antagonists of the Neuropeptide S Receptor: cAMP Signal Transduction | Q6W5P4 | CHO-NPSR cells, cAMP TR-FRET, antagonist mode | Potency, µM (doses to about 38.3 µM), for inactives: top-dose activity change, negative = inhibition, hits mostly inhibitors | hit rate 1% among 220,000; further: potency means the concentration at half of the fitted maximal effect; on the % scale 0 is the no-effect control and ±100 the full control effect; nearly all actives have a fitted effect of over 50% in size
Target sequence (Q6W5P4 whole entry, looked up): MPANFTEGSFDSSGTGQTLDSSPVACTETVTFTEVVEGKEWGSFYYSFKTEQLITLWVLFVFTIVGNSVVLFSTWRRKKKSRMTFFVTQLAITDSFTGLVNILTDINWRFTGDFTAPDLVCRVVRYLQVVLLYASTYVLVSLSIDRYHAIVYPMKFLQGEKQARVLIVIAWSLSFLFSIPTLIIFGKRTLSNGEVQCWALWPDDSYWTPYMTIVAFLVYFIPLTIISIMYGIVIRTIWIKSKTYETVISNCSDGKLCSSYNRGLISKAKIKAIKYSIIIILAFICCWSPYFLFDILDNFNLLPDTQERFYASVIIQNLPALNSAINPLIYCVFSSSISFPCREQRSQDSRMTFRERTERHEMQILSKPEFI
Numbers without * were called inactive; u = inconclusive; x = not tested or not shown; ! = a repeat was not active; [ ] = another dose, or the depositor's remark. Most compounds without a hit are left out; they make up all but 3.3% or so of the library. Unless noted, the call rests on the fitted dose curve; in most records, active means well fitted curve in the direction sought with a large enough effect; inconclusive means small, poorly fitted or top-dose-only effect, or another doubt; inactive means no such curve, though single readings can be large; an effect the other way counts as inactive or inconclusive.

SMILES	IMPase cell inh	PNC inhibitor	HttQ103 aggreg	HTT cytoprotect	ALOX12 inhib	NPSR antagonist
O=C(Cc1cccs1)Nc1cccc(-c2nc3cc4ccccc4cc3[nH]2)c1	x	-16	25µM*	x	-6%	-50%
CCCCCn1ccc(=N)cc1	6	-84*	u	0%[0.074 µM]	-9%	0%[46.1 µM]
CC[C@@H]1/C=C(\C)C[C@H](C)C[C@H](OC)[C@H]2O[C@@](O)(C(=O)C(=O)N3CCCC[C@H]3C(=O)O[C@H](/C(C)=C/[C@@H]3CC[C@H](Cl)[C@H](OC)C3)[C@H](C)[C@@H](O)CC1=O)[C@H](C)C[C@@H]2OC	x	x	-8%	7%	x	x
COCCCNC(=O)c1ccc2c3c(onc13)-c1ccccc1C2=O	x	x	-28%[9.22 µM]	-45%[10 µM]	x	u
CC(=O)Nc1ccc(NC2=C(Cl)C(=O)c3ccccc3C2=O)cc1	x	x	u	-170%	x	10µM*
O=C(NC1CCCc2ccccc21)C1CCN(c2c3c(nc4ncnn24)CCC3)CC1 (stereo not drawn)	3	-20	-17%	5%	6%	-19%[46.1 µM]
COC(=O)[C@@]1(Cc2ccccc2)[C@H]2c3cc(C(=O)N4CCCC4)n(Cc4ccc(C(F)(F)F)nc4)c3C[C@H]2CN1C(=O)c1ccccc1	x	x	x	-31%	-3%	x
COc1cc2c(cc1OC)C(c1ccc(N)cc1)=NNC(=O)C2	1	x	x	-37%	-3%	x
CC1(C)OC[C@@H]2O[C@@]3(C(=O)O)OC(C)(C)O[C@@H]3[C@@H]2O1	x	x	0%	14%	x	x
COc1cccc(Cn2c(-c3nonc3N)nc3ccccc32)c1	15	-111*	8%	-66%	-5%	5%[46.1 µM]
O=C1ON=C(c2ccccc2)/C1=C/c1cccnc1	x	x	26%	27%[10 µM]	x	-11%
COc1cc(NCCCC(C)N)c2ncccc2c1 (stereo not drawn)	15	-20	18µM*!	-7%[10 µM]	-18%	-21%[7.67 µM]
CC(C)CCNc1nc2c(c(=O)n(Cc3cccc(F)c3)c(=O)n2C)n1C	0	9	25µM*	-25%	-19%	-23%[46.1 µM]
CC(OC(=O)C1=Cc2ccccc2OC1)C(=O)NC1CCCC1 (stereo not drawn)	0[1.84 µM]	-90*	7%	9%[10 µM]	6%	-24%[46.1 µM]
Cc1cc2nnc(SCC(=O)OC(C)C)n2c2ccccc12	-2	38	4µM*	-95%[10 µM]	0%	-13%[46.1 µM]
COc1cc(N=c2ssnc2Cl)cc(OC)c1	-6	u	10µM*	12%	10µM*	-20%[46.1 µM]
CC(=O)Oc1ccc2c(C)cc(=O)[nH]c2c1	-8	-114*	-5%	3%	-2%	-28%[46.1 µM]
O=C(/C=C/c1cc[n+](CC(=O)c2ccc3cccc4c3c2CC4)cc1)c1ccc2cccc3c2c1CC3	x	x	-5%[9.22 µM]	1%[10 µM]	x	-7%
Cc1nc2ccccc2c2oc(C(=O)NCc3ccccn3)cc12	6	u	u	4%	2%	7%[46.1 µM]
CCC(C)Nc1ncnc2c1cnn2Cc1ccc(Cl)cc1 (stereo not drawn)	0	u	25µM*	-41%	-11%	-21%[46.1 µM]
O=C(O)CCSCc1ccc(I)cc1	x	x	x	13%[10 µM]	2%[11.4 µM]	x
N#C/C(=C/c1ccc(Sc2nc3ccccc3[nH]2)o1)c1cccc(F)c1	-1	-2	u	1%	-5%	u
O=C(Nc1c(C(=O)c2ccccc2)oc2ccccc12)c1ccc(F)cc1	-17	x	x	x	x	x
O=C(O)CCCCn1c(SCc2cc(=O)n3cc(Cl)ccc3n2)nc2ccsc2c1=O	x	u	20%	x	-5%	-5%
COc1cc2c(cc1OC)C(c1ccc(-c3ccc(Cl)cc3Cl)o1)=NCC2	11	u	14µM*	-104%	-11%	7.9µM*
SMILES	IMPase cell inh	PNC inhibitor	HttQ103 aggreg	HTT cytoprotect	ALOX12 inhib	NPSR antagonist
COc1ccc(-n2c(=O)c(-c3ccc(F)cc3)nc3cncnc32)cc1	x	x	x	-10%	x	x
O=C(/C=C/c1ccc(Br)cc1)c1ccc(NC2=NCCCS2)cc1	x	-93*	1%	x	-23%	u
O=C(c1ccccc1)[C@@H]1O[C@H]1c1ccc(-c2ccccc2)cc1	1	x	x	26%	-4%	x
COc1ccc(C2C(C(=O)O)CC(=O)N2c2ccc(OC)cc2)cc1 (stereo not drawn)	-5	-14	2%	-4%[10 µM]	1%	-8%[46.1 µM]
CC1CN(S(=O)(=O)N2CCOCC2)CCN1S(=O)(=O)N1CCOCC1 (stereo not drawn)	x	x	12%	x	x	27%
O=C(N/N=C/C=C/c1ccccc1)c1n[nH]c2c1CCC2	3	-98*	-6%	-49%	-1%	10%[46.1 µM]
Cc1cccc(-c2n[nH]c(=S)n2-c2ccccc2)c1[N+](=O)[O-]	x	-1	15%	-3%[10 µM]	1%	14%
CCCCC1(Cc2ccc([N+](=O)[O-])cc2)C(=O)N(c2ccccc2)N(c2ccccc2)C1=O	u	-26	10µM*	25%[10 µM]	-10%	-11%[46.1 µM]
CC(C)OCCCNc1ncnc2c1[nH]c1ccccc12	11	-97*	7.1µM*	19%[1.9 µM]	0%	-8%[46.1 µM]
Cc1cccc(C)c1NC(=O)COC(=O)Cc1ccsc1	x	-13	20µM*	33%[10 µM]	1%	9%
CCOC(=O)/C(=C\c1ccc(OC(F)F)cc1)C1=Nn2c(nnc2-c2ccc(Cl)cc2)SC1	x	u	u	x	-1%	10µM*
CN(C)CCN1C(=O)C(O)=C(C(=O)c2cc3ccccc3o2)C1c1ccc(N(C)C)cc1 (stereo not drawn)	0	-119*	-26%	-7%	3%	4%
O=C(NNC(=S)Nc1cccc(C(F)(F)F)c1)c1ccc(Cl)cc1Cl	x	-1	11µM*	5%[10 µM]	-20%	15%
Cc1nc(N/N=C/c2ccccn2)sc1C	x	u	u	-69%[10 µM]	3%	4µM*
FC(F)(F)c1cc(C(F)(F)F)c2ccc(N3CCN(c4ccc(Cl)cc4)CC3)nc2n1	-2	98	8%	5%	5%	0%[46.1 µM]
CCCC[C@H]1C[C@@H]1[C@@H]1N(P(=O)(c2ccccc2)c2ccccc2)[C@](CO)(c2ccccc2)CC12CC2	x	x	x	-207%	-12%	x
